KCNQ2 enhance = KCNQ2 (rat) channel potentiation. CHO-K1 KCNQ2, FluxOR thallium flux fluorescence; stronger effect = higher value. 0.54% of 310,000 active. B-score at 10 µM. O88943;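 active = fluorescence ratio B-score at least 3 SD of library B-scores, with initial fluorescence B-score within 3 of them, cut at about 5.3 in these data; same plate scores as AID 2156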;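 note: B-score of peak minus minimum over baseline fluorescence ratio after K+ and Tl+ stimulus; positive B-score means potentiation of KCNQ2 with more thallium influx and brighter signal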
Target sequence (O88943 whole entry, looked up): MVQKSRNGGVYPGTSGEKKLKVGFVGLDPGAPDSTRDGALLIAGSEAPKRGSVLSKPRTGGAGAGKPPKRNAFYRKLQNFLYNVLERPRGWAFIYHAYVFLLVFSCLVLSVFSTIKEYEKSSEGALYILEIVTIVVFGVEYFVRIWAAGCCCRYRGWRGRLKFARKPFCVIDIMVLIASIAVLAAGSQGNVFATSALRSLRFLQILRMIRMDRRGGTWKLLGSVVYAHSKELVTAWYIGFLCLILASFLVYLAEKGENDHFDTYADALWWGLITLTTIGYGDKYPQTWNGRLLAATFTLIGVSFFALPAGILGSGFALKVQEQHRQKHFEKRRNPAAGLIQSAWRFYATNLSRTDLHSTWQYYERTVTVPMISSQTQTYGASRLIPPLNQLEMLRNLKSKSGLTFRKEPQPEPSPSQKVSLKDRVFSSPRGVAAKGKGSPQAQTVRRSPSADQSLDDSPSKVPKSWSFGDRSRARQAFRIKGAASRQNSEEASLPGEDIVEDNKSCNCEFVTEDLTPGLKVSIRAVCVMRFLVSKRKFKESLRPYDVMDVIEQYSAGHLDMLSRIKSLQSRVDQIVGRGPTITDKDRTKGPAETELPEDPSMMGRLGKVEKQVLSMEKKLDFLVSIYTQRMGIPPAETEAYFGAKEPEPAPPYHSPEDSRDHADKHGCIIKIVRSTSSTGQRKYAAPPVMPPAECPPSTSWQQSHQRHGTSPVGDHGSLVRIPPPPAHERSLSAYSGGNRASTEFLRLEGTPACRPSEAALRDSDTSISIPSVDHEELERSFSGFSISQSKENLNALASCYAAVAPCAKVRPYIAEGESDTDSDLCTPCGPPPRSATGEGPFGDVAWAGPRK
KCNQ2 inh = blocks the rat KCNQ2 potassium channel. B-score at 10 µM. 1.1% of 310,000 active. O88943. AID 2156. CHO-K1 KCNQ2, FluxOR thallium flux, 20 min; stronger effect = lower value;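 active = fluorescence ratio B-score at most minus 3 library SDs, with starting brightness B-score within 2 library SDs, cut at about -5.5 in these data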
* = called active by the depositor; i = inactive; . = no result given. Rows were chosen to be rich in hits. Some 1.6% of all compounds tested hit in one or more screens of this group.

SMILES	KCNQ2 enhance	KCNQ2 inh
Cc1ccccc1Cn1cc(NC(=O)c2cc(C3CC3)on2)cn1	0.94	i
CCN(Cc1ccccc1)S(=O)(=O)c1cc(C(=O)NC2CCCCCC2)ccc1OC	-6.8	-6.8*
CCC(=O)N=c1ccn(C2=Nc3ccccc3NC2=C(C#N)C#N)cc1	.	i
CCc1cccc(NC2c3ccccc3C(=O)N2c2ccc(C)cn2)c1 (configuration not stated)	-7.5	-7.5*
CC(C)Oc1cccc(C(=O)C2CCCN(Cc3ccc(Oc4ncccn4)cc3)C2)c1 (configuration not stated)	-7.8	-7.8*
Cc1ccc(N2CCN(S(=O)(=O)c3ccc(Cl)s3)CC2C)cc1 (configuration not stated)	.	i
CC[n+]1c(/C=C/c2ccc(OC)c(OC)c2)ccc2ccccc21	.	i
CC(=O)c1ccc(OCCOc2ccc(Cl)c3cccnc23)cc1	0.36	i
O=C(/C=C/c1cn(CC(O)CN2CCCCC2)c2ccccc12)c1cccs1 (configuration not stated)	.	i
CC(C)c1nnc(NC(=O)c2cccc(NC(=O)C(F)(F)F)c2)s1	-5.9	-5.9*
N=c1n(CCN2CCCC2)c2ccccc2n1CC(O)c1ccco1 (configuration not stated)	0.01	i
CC[C@@H]1CC=C[C@H]2[C@H]1C(=O)N(Cc1ccccc1)[C@H]2c1ccoc1	-6.2	-6.2*
Cc1ccc(OCC(=O)N/N=C2\CCOc3c(C)cccc32)cc1	-6.8	-6.8*
O=C(NC1CCCCCCC1)c1cc(-c2ccccn2)nc2ccccc12	.	i
O=C(NCC(c1cccs1)N1CCOCC1)c1cc([N+](=O)[O-])ccc1Cl (configuration not stated)	.	i
Cc1ccc(-c2ocnc2C(=O)Nc2ccccc2C(=O)N2CCCC2)cc1	0.17	i
CC(C)(C)c1ccc(C(=O)N/C(=C\c2cccc([N+](=O)[O-])c2)C(=O)Nc2cccc(C(=O)O)c2)cc1	.	i
CC1CCN(C(=O)N2c3ccccc3Sc3ccccc32)CC1	.	i
CCCCc1n(CC(=O)c2ccc(Cl)cc2)c2ccccc2[n+]1C	1.2	i
CC1=NN(C(=O)CSCc2ccccc2)C(O)(c2ccc(Cl)cc2)C1 (configuration not stated)	.	i
Cc1ccc(C)c(N=Nc2nc3ccccc3n2C)c1	-6	-6*
CCCCc1ccc(NC(=O)CC(C)(C)C)cc1	14*	i
Cc1noc(C)c1COc1ccc(C(=O)OCC(=O)NCc2ccccc2Cl)cc1	-6.5	-6.5*
CC(=O)N1c2ccc(S(=O)(=O)N3CCCC(C(=O)NCc4ccccc4Cl)C3)cc2CC1C (configuration not stated)	-6.2	-6.2*
CN(C)c1ccc(-c2c(-c3ccc4c(c3)OCO4)noc2-c2ccsc2)cn1	-5.9	-5.9*
SMILES	KCNQ2 enhance	KCNQ2 inh
O=C(N/N=C/c1ccco1)C1CC1c1ccccc1 (configuration not stated)	20*	i
CCN1CCN(C(=O)CSCc2nc(-c3ccc(OC)c(OC)c3)oc2C)CC1	.	i
COC(CNC(=O)CCc1c(C)nc2c(c(C)nn2-c2ccc(C)cc2)c1C)OC	0.93	i
COCCN1C(=O)/C(=C/c2ccc(Oc3ccc([N+](=O)[O-])cn3)c(OC)c2)SC1=Nc1ccccc1	-6.9	-6.9*
CC(C)Sc1nc(N2CCOCC2)c2c(c1C#N)CC(C)(C)SC2	-6.2	-6.2*
C[C@@H](C(=O)NCCc1ccc(F)cc1)N1C(=O)N2CCc3c([nH]c4ccccc34)[C@@]2(C)C1=O	-6.3	-6.3*
CC(=O)N(CCC(c1ccco1)C(C)C)Cc1ccc(Cl)cc1 (configuration not stated)	.	i
CCN(CC)C(=O)c1cc([N+](=O)[O-])cc2c1-c1ccc([N+](=O)[O-])cc1C2=C(C#N)C#N	.	i
CC(=O)c1sc(NC(=O)C2CSC3(C)CCC(=O)N23)nc1-c1ccccc1 (configuration not stated)	.	i
Cc1cccc(CC(C)NC(=O)c2oc3c(F)cccc3c2C)n1 (configuration not stated)	.	i
O=C1CN(C(=O)COc2c(F)c(F)cc(F)c2F)c2ccccc2N1	0.88	i
CCN(CC)c1ccc(NC(=O)C2=CCN(S(=O)(=O)c3ccc(F)cc3)CC2)c(C)c1	7.1*	i
Cc1ccc(OCC(=O)Nc2ccccc2N2CCCC2)c(C)c1	-5.6	-5.6*
Cc1nc(N2CCCCC2)c2c(-c3cccs3)csc2n1	-8.2	-8.2*
CCOC(=O)c1sc(NN=C(C(=O)OC)C(=O)OC)c(C(=O)OCC)c1C	5.7*	i
COc1ccccc1C(=O)NNC(=O)c1ccc(F)cc1	.	i
O=C(O)CCn1c(SCc2ccccc2)nc2ccccc21	0.07	i
Cc1ccsc1/C=C1/SC(N2CCOCC2)=NC1=O	0.11	i
Cc1ccccc1CSc1nc(C(C)(C)C)cc(=O)[nH]1	0.29	i
C=CCN(CC=C)C(=S)NC(=O)c1ccc(C)c(Br)c1	24*	i
NC(=S)NNC(=O)c1cccc(Cl)c1	4.2	i
O=C(Nc1ccnn1C1CCN(C2CCOCC2)CC1)c1cccc(F)c1	.	i
CN(C)CCNC(=O)c1ccc(COc2ccc(Cl)cc2Cl)cc1	-7.6	-7.6*
OC(CCN1CCOCC1)(c1ccc(Cl)cc1)C1CCCCC1 (configuration not stated)	-5.8	-5.8*
Cc1ccc(OC(=O)c2ccc(Cl)c([N+](=O)[O-])c2)cn1	0.09	i
SMILES	KCNQ2 enhance	KCNQ2 inh
COc1ccccc1C(=O)Nc1ccccc1N1CCN(C(=O)c2ccc(Cl)cc2)CC1	.	i
COC(=O)c1c(NC(=O)COC(=O)[C@@H](NS(=O)(=O)c2ccc(C)cc2)C(C)C)sc2c1CCC2	.	i
Cc1cccc(OC(C)C(=O)N2CCN(Cc3ccc4c(c3)OCO4)CC2)c1 (configuration not stated)	0.16	i
CC(C)Cc1csc(NC(=O)c2ccc(Cl)cc2)c1C(=O)O	5.6*	i
COCCCNC(=O)CNC(=S)N(Cc1ccccc1F)C1CCCCC1	.	i
COc1ccc(OCC(O)CN2CC(C)OC(C)C2)cc1 (configuration not stated)	.	i
Cc1c(CC(=O)N[C@H](C(=O)O)C(C)C)c(=O)oc2cc3c(cc12)CCC(C)(C)O3	.	i
CCCn1nc(NC(C)=O)c2cc3cccc(C)c3nc21	1.6	i
CCOC(=O)N1CCC(NC(=O)CSCc2nc(-c3ccc(OC)cc3)oc2C)CC1	.	i
CCN(CC(=O)Nc1ccc(S(=O)(=O)N2CCCCC2)cc1)Cc1ccccc1	.	i
COc1ccccc1NC(=O)CC1C(=O)Nc2ccccc2N1C(=O)c1ccccc1 (configuration not stated)	1.2	i
Cc1ccc(Nc2nc(C)cs2)cc1	.	i
Cc1cc(O)c(C(C)C)cc1NC(=O)c1cccc(Cl)c1	.	i
CCS(=O)(=O)N1Cc2ccccc2CC1C(=O)NC(C)C12CC3CC(CC(C3)C1)C2 (configuration not stated)	.	i
Cc1ccc2cc(CN(Cc3cccs3)C(=O)c3ccco3)c3nnnn3c2c1C	-6	-6*
O=S(=O)(c1ccccc1)C(/C=N\O)/C=C/c1ccccc1 (configuration not stated)	-6.3	-6.3*
CCN1C(=O)/C(=C/c2ccc(C)s2)SC1=Nc1ccc(OC)cc1	-6.3	-6.3*
O=C(c1ccc(Cl)c(Cl)c1)N1CCC(=O)N(C(CO)Cc2ccccc2)CC1 (configuration not stated)	1.1	i
Cc1ccc(S(=O)(=O)N(CC(=O)N2CCC(C)CC2)c2cccc(C)c2)cc1	-6.2	-6.2*
S=C(Nc1ccccc1Cl)N(CCCN1CCOCC1)Cc1ccccn1	.	i
